The supplement of paper PMC10849652
Targets with a hit are over-represented here; the source holds about 8,800 in all. About 0.5% of all pairs of compound and target were hits.

Key:
Assay in all cases: log2 fold change, soluble protein after heating vs DMSO (PISA); higher = thermal stabilisation; K562 lysate, 10 uM; active = over 0.2 and 3.5 SD of the protein, either way, in both replicates (recomputed)
ibrutinib = compound: C=CC(=O)N1CCC[C@@H](n2nc(-c3ccc(Oc4ccccc4)cc3)c3c(N)ncnc32)C1 [ibrutinib]
How it was run: (§1)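 Pellets of K562 cells were dounce-homogenised in PBS pH 7.4 with 1 mM MgCl2, and the crude extract was held at 1 mg/mL protein for a 30 min treatment with 10 μM compound. Aliquots were heated for 3 min over 48°C-58°C and pooled before NP-40 was added to 0.5% at 4°C. The supernatant from 21,000xg for 90 min was quantified by TMTpro 16plex LC-MS/MS with channel sums equalised. Values are reported from duplicates as log-two fold change in thermal stability relative to solvent controls.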

[1] = compound: CC(=O)c1cnc2ccc(-c3cc(Cl)c(O)c(Cl)c3)nc2c1N[C@H]1CC[C@H](CN(C)C)CC1
How it was run: as §1

ralimetinib = compound: CC(C)(C)Cn1c(N)nc2ccc(-c3[nH]c(C(C)(C)C)nc3-c3ccc(F)cc3)nc21 [ralimetinib]
How it was run: as §1

[2] = compound: CC(C)(O)CC(=O)NCCn1ccc2ncnc(Nc3ccc(Oc4cccc(C(F)(F)F)c4)c(Cl)c3)c21
How it was run: as §1

[3] = compound: CC(C)C1=C2N=C(C=C(N2N=C1)NCC3=CC=CC=C3)NCCCCCCN
How it was run: as §1

[4] = compound: CC1=C(C(CC(=O)N1)C2=CC=C(C=C2)C(F)(F)F)C(=O)NC3=C(C=C4C(=C3)C=NN4)F
How it was run: as §1

[5] = compound: CC1=C(C2=C(C=C1)C(=O)C3=CC=CC=C3N2CCCN)C
How it was run: as §1

[6] = compound: CC1=C(C=C(C=C1)NC(=O)C2=CC(=CC=C2)C(C)(C)C#N)NC3=CC4=C(C=C3)N=CN(C4=O)C
How it was run: as §1

[7] = compound: CC1=C(C=C(C=C1)NC(=O)C2=CC(=CC=C2)N(C)C)NC(=O)C3=CC=C(C=C3)O
How it was run: as §1

[8] = compound: CC1=CC=C(C=C1)SC2=C3C=C(SC3=CN=C2)C(=O)N
How it was run: as §1

vemurafenib = compound: CCCS(=O)(=O)Nc1ccc(F)c(C(=O)c2c[nH]c3ncc(-c4ccc(Cl)cc4)cc23)c1F [vemurafenib]
How it was run: as §1

[9] = compound: CCCS(=O)(=O)Nc1ccc(F)c(C(=O)c2c[nH]c3ncc(Cl)cc23)c1F
How it was run: as §1

barasertib = compound: CCN(CCCOc1ccc2c(Nc3cc(CC(=O)Nc4cccc(F)c4)[nH]n3)ncnc2c1)CCOP(=O)(O)O [barasertib]
How it was run: as §1

[10] = compound: CC[C@@H]1C(=O)N(C)c2cnc(Nc3ccc(C(=O)NC4CCN(C)CC4)cc3OC)nc2N1C1CCCC1
How it was run: as §1

volasertib = compound: CC[C@@H]1C(=O)N(C)c2cnc(Nc3ccc(C(=O)N[C@H]4CC[C@H](N5CCN(CC6CC6)CC5)CC4)cc3OC)nc2N1C(C)C [volasertib]
How it was run: as §1

[11] = compound: CCn1c(C(=O)N(C2CC2)C2CC2)cc2c3c(ncn3C)c(Nc3cc(C)n(C)n3)nc21
How it was run: as §1

[12] = compound: CCn1cc(-c2ccnc3[nH]c(-c4cccc(CN(C)C)c4)cc23)c(-c2ccc(NC(=O)N(C)C)cc2)n1
How it was run: as §1

[13] = compound: CN1CCC(CNc2ccc3ncc(-c4cccc(OC(F)(F)F)c4)n3n2)CC1
How it was run: as §1

saracatinib = compound: CN1CCN(CCOc2cc(OC3CCOCC3)c3c(Nc4c(Cl)ccc5c4OCO5)ncnc3c2)CC1 [saracatinib]
How it was run: as §1

sotrastaurin = compound: CN1CCN(c2nc(C3=C(c4c[nH]c5ccccc45)C(=O)NC3=O)c3ccccc3n2)CC1 [sotrastaurin]
How it was run: as §1

Measured: log2 fold change

TECR (UniProt Q9NZ01)
Sequence of UniProt Q9NZ01 (Q9NZ01 whole entry, looked up): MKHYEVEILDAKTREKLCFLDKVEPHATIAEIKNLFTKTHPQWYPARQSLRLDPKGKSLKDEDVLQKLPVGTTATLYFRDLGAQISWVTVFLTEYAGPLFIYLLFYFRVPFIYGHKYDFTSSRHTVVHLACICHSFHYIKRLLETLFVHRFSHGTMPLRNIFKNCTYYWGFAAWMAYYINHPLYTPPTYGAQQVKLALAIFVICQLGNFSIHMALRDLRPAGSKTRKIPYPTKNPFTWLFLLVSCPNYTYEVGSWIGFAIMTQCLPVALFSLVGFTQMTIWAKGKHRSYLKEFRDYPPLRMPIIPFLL
inactive: ibrutinib -0.003 | [1] 0.037 | ralimetinib 0 | [2] -0.046 | [3] -0.003 | [4] 0.044 | [5] 0.041 | [6] -0.031 | [7] 0.06 | [8] 0.025 | vemurafenib -0.003 | [9] 0.054 | barasertib 0.082 | [10] -0.02 | volasertib 0.001 | [11] 0.032 | [12] 0.014 | [13] -0.247 | saracatinib 0.045 | sotrastaurin -0.034

TERF2IP (UniProt Q9NYB0)
Sequence of UniProt Q9NYB0 (Q9NYB0 whole entry, looked up): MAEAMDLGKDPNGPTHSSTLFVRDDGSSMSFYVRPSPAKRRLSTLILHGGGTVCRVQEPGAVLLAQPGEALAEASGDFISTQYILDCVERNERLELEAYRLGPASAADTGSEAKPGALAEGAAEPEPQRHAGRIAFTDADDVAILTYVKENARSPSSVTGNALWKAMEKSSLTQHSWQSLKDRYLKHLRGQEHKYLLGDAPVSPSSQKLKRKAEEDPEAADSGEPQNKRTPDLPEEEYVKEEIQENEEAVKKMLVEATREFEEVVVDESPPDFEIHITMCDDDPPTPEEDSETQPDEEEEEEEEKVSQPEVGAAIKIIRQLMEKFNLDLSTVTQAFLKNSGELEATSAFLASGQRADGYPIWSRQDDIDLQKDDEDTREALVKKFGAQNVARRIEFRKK
active: [12] 0.269
inactive: ibrutinib 0.02 | [1] -0.012 | ralimetinib 0.025 | [2] -0.049 | [3] -0.047 | [4] 0.004 | [5] -0.004 | [6] -0.008 | [7] -0.005 | [8] 0.003 | vemurafenib -0.009 | [9] -0.003 | barasertib -0.006 | [10] 0.075 | volasertib 0.022 | [11] -0.015 | [13] -0.152 | saracatinib -0.003 | sotrastaurin 0.008

TK1 (UniProt P04183)
Sequence of UniProt P04183 (P04183 whole entry, looked up): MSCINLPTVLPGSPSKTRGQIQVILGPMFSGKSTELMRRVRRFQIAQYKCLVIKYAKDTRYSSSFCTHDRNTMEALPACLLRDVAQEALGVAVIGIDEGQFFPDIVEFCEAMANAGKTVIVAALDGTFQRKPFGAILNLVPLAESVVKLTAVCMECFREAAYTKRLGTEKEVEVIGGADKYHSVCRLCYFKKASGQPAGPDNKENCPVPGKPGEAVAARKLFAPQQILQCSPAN
inactive: ibrutinib 0.004 | [1] -0.004 | ralimetinib 0.023 | [2] -0.022 | [3] -0.029 | [4] 0 | [5] 0.006 | [6] 0.046 | [7] -0.014 | [8] -0.006 | vemurafenib 0.022 | [9] 0.013 | barasertib -0.007 | [10] 0.009 | volasertib 0.031 | [11] -0.008 | [12] -0.124 | [13] 0.104 | saracatinib -0.002 | sotrastaurin 0.002

TCF12 isoform 3 (UniProt Q99081)
inactive: ibrutinib 0.059 | [1] -0.029 | ralimetinib -0.022 | [2] -0.054 | [3] 0.002 | [4] -0.008 | [5] 0.064 | [6] -0.008 | [7] 0.011 | [8] 0.109 | vemurafenib 0.008 | [9] -0.068 | barasertib -0.037 | [10] 0.034 | volasertib -0.094 | [11] 0.017 | [12] -0.04 | [13] 0.079 | saracatinib 0.043 | sotrastaurin -0.054

TRIM11 (UniProt Q96F44)
Sequence of UniProt Q96F44 (Q96F44 whole entry, looked up): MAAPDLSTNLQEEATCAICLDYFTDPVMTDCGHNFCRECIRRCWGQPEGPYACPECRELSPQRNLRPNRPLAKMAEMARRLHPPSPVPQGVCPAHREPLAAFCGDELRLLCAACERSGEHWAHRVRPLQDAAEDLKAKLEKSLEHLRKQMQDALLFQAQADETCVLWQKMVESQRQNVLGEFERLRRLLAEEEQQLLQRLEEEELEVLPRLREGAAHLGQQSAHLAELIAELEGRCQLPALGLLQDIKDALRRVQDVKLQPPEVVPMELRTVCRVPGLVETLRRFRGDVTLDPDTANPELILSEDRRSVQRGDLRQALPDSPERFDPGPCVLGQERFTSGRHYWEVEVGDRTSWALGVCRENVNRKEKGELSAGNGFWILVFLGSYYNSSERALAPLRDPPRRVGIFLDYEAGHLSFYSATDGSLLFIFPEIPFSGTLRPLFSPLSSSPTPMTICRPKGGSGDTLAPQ
inactive: ibrutinib 0.008 | [1] 0.05 | ralimetinib -0.009 | [2] -0.049 | [3] -0.011 | [4] -0.067 | [5] -0.04 | [6] 0.005 | [7] -0.014 | [8] 0.036 | vemurafenib -0.049 | [9] -0.018 | barasertib -0.034 | [10] -0.001 | volasertib -0.043 | [11] 0.022 | [12] 0.024 | [13] 0.009 | saracatinib 0.024 | sotrastaurin -0.009

TTI1 (UniProt O43156)
inactive: ibrutinib 0 | [1] 0.014 | ralimetinib 0.018 | [2] -0.049 | [3] -0.029 | [4] 0.013 | [5] 0.02 | [6] 0.068 | [7] -0.009 | [8] 0.026 | vemurafenib 0.006 | [9] -0.012 | barasertib 0.055 | [10] -0.093 | volasertib -0.026 | [11] 0.006 | [12] -0.074 | [13] 0.019 | saracatinib -0.003 | sotrastaurin 0.006

TRIM56 (UniProt Q9BRZ2)
Sequence of UniProt Q9BRZ2 (Q9BRZ2 whole entry, looked up): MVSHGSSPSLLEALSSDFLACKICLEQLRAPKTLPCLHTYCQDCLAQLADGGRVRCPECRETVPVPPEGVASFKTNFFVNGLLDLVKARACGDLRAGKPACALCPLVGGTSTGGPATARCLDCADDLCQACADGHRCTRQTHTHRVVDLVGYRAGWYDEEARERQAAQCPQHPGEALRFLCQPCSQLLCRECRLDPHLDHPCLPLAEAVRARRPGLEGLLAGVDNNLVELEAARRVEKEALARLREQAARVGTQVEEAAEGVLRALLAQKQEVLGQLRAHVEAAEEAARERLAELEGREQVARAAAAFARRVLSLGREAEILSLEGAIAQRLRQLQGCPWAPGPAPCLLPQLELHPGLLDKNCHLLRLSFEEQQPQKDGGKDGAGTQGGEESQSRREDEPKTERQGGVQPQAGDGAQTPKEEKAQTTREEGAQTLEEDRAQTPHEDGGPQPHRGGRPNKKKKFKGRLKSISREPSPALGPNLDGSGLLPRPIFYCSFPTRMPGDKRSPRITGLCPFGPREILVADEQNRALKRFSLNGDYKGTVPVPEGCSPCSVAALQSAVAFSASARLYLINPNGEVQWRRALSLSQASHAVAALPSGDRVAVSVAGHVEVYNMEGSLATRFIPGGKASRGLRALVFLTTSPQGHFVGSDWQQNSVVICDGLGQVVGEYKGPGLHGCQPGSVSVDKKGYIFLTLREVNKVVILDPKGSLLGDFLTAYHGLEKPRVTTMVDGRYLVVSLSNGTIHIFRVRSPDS
inactive: ibrutinib 0.023 | [1] 0.007 | ralimetinib 0.028 | [2] 0.001 | [3] -0.03 | [4] 0 | [5] 0.002 | [6] -0.06 | [7] 0.014 | [8] 0.033 | vemurafenib 0.026 | [9] 0.026 | barasertib -0.039 | [10] 0.006 | volasertib -0.029 | [11] -0.04 | [12] 0.227 | [13] -0.102 | saracatinib 0.031 | sotrastaurin -0.019

TMOD1 (UniProt P28289)
Sequence of UniProt P28289 (P28289 whole entry, looked up): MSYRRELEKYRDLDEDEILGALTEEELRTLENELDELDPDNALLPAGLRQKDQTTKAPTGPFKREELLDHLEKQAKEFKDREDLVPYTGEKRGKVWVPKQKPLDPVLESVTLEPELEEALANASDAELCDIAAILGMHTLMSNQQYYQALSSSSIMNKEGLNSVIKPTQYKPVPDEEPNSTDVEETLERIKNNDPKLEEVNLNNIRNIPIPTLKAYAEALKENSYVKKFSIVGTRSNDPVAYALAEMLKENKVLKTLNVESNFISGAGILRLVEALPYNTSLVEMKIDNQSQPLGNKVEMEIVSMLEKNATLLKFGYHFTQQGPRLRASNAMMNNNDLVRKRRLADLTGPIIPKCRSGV
inactive: ibrutinib 0.002 | [1] 0.007 | ralimetinib -0.015 | [2] -0.02 | [3] 0 | [4] -0.004 | [5] 0.006 | [6] 0 | [7] 0.016 | [8] -0.019 | vemurafenib -0.015 | [9] -0.02 | barasertib 0.027 | [10] -0.027 | volasertib -0.031 | [11] -0.024 | [12] 0.041 | [13] -0.031 | saracatinib -0.001 | sotrastaurin -0.017

TUBA4A (UniProt P68366)
Sequence of UniProt P68366 (P68366 whole entry, looked up): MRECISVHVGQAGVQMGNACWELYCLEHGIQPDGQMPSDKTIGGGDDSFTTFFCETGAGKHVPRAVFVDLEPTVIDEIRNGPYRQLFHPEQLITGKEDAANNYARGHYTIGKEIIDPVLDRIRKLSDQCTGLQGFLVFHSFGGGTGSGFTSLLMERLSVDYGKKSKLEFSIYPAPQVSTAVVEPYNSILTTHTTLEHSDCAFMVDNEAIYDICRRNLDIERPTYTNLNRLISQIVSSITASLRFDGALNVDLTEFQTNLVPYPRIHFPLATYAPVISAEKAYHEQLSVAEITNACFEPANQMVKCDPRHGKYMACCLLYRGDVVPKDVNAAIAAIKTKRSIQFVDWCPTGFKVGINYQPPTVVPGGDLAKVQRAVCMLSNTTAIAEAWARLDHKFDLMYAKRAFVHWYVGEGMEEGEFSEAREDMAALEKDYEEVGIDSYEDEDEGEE
inactive: ibrutinib -0.012 | [1] 0.023 | ralimetinib 0.012 | [2] 0.017 | [3] 0.023 | [4] -0.031 | [5] -0.013 | [6] 0.017 | [7] -0.017 | [8] 0.012 | vemurafenib 0.003 | [9] -0.045 | barasertib 0.028 | [10] -0.023 | volasertib -0.056 | [11] 0.033 | [12] -0.05 | [13] 0.003 | saracatinib -0.036 | sotrastaurin -0.039

TMEM199 (UniProt Q8N511)
Sequence of UniProt Q8N511 (Q8N511 whole entry, looked up): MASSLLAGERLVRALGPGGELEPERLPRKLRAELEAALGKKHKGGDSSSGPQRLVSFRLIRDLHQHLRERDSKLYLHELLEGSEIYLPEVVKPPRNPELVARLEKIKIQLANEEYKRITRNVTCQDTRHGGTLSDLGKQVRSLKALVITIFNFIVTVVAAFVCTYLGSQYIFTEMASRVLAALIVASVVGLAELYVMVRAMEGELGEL
inactive: ibrutinib 0.067 | [1] 0.001 | ralimetinib -0.001 | [2] -0.078 | [3] -0.003 | [4] 0.001 | [6] -0.043 | [7] -0.016 | [8] 0.009 | vemurafenib 0 | [9] 0.026 | barasertib 0.009 | [10] 0.023 | volasertib 0 | [11] -0.003 | [12] -0.06 | [13] 0.054 | saracatinib 0.048 | sotrastaurin 0.035
active: [5] -0.275

TBCE (UniProt Q15813)
Sequence of UniProt Q15813 (Q15813 whole entry, looked up): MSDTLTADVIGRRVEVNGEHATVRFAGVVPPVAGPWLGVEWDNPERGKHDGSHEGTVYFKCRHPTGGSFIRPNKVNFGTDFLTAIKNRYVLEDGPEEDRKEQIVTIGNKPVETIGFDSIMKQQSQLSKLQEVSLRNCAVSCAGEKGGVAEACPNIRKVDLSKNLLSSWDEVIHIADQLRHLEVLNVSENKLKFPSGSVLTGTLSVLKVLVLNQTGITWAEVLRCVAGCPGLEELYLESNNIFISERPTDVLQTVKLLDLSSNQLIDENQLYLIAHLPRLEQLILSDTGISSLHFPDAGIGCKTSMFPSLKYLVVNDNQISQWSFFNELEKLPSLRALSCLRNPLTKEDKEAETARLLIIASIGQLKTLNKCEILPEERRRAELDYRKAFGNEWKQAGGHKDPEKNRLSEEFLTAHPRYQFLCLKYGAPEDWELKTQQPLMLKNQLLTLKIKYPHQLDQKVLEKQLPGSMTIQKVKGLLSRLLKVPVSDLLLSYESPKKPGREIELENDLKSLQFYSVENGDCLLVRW
inactive: ibrutinib -0.027 | [1] 0.004 | ralimetinib 0.037 | [2] 0.01 | [3] -0.004 | [4] 0.003 | [5] 0.004 | [6] -0.007 | [7] 0.025 | [8] -0.016 | vemurafenib 0.04 | [9] 0.015 | barasertib 0.024 | [10] -0.065 | volasertib -0.082 | [11] 0.048 | [12] -0.044 | [13] -0.023 | saracatinib 0.013 | sotrastaurin 0.001

TRAPPC9 isoform 2 (UniProt Q96Q05)
Sequence of UniProt Q96Q05 (Q96Q05 whole entry, looked up): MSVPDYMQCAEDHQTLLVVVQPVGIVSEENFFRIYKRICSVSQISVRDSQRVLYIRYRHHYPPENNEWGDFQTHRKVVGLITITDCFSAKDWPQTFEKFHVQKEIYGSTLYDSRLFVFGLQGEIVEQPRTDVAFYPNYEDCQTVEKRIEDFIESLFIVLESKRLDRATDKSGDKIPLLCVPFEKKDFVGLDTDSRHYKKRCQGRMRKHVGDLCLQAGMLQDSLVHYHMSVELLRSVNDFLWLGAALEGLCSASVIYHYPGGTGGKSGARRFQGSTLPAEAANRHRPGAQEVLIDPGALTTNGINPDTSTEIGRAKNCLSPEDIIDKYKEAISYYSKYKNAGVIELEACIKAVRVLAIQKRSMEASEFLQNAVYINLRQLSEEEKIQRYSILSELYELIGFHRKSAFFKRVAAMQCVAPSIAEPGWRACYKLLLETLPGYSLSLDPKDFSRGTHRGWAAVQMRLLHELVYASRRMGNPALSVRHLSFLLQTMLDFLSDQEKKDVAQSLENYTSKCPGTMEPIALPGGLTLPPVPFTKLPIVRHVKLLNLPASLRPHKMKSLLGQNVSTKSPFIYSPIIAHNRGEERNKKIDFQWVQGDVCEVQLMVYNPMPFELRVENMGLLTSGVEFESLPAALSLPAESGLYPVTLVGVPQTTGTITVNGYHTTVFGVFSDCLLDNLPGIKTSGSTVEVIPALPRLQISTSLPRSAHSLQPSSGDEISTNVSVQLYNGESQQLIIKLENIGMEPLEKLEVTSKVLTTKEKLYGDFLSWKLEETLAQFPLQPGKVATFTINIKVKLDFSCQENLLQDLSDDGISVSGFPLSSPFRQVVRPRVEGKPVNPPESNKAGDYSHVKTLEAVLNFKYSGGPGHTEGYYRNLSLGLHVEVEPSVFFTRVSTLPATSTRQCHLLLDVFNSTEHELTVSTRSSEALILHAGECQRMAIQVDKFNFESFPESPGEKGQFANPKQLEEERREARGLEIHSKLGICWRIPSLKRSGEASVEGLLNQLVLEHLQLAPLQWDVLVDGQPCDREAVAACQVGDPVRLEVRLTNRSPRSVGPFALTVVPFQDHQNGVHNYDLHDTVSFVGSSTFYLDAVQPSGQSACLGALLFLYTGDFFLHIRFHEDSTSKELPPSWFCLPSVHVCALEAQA
inactive: ibrutinib 0.003 | [1] 0.019 | ralimetinib 0.055 | [2] -0.025 | [3] -0.003 | [4] -0.043 | [5] -0.023 | [6] 0.02 | [7] -0.016 | [8] -0.001 | vemurafenib 0.053 | [9] 0.001 | barasertib 0.007 | [10] -0.004 | volasertib -0.059 | [11] 0.021 | [12] 0.011 | [13] 0.019 | saracatinib 0.005 | sotrastaurin -0.035
